SMILES strings stand for the structures. “And” between values parts separate entries of the source, which are not always exact repeats. Equal entries are not always repeated. About 2,600 (16%) of roughly 16,000 compounds were called active. About 20% were inconclusive and are not listed. A selection follows. A number with no mark means an inactive call. The call rests on the fitted dose curve; in most records, active means well fitted curve in the direction sought with a large enough effect; inconclusive means small, poorly fitted or top-dose-only effect, or effect the other way; inactive means no such curve, though single readings can be large or run the other way.

63 compounds from PubChem BioAssay AID1851 (National Center for Advancing Translational Sciences (NCATS), 2009) can be followed below.
On the % scale 0 is the no-effect control and ±100 the full control effect.

The target in the assay is Cytochrome P450 2D6 (Homo sapiens) (UniProt P10635). As to the kind of experiment: Cytochrome panel assay with activity outcomes. As to conditions: recombinant CYP, pro-luciferin dealkylation, luminescence, p450-cyp2d6; series mostly up to 57.1 µM.
Cytochrome P450 2D6 (Homo sapiens), sequence (P10635 whole entry, looked up): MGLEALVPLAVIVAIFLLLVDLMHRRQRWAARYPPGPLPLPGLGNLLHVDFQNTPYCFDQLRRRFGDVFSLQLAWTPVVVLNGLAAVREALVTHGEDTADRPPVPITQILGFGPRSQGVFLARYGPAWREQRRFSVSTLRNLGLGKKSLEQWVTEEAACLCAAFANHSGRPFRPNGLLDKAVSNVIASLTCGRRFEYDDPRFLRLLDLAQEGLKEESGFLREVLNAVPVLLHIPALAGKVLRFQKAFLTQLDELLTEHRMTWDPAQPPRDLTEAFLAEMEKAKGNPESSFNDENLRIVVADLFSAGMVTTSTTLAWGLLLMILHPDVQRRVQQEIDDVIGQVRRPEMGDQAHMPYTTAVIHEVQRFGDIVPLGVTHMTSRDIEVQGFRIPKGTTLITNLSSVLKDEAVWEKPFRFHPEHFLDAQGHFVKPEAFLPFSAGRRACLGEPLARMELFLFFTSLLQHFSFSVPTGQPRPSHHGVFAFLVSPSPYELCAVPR
One may read the AC50 as the concentration giving half of the maximal activity seen. As to `CCc1ccc(C(=O)COC(=O)C(Cc2ccccc2)NC(=O)C2CCC(C)CC2)cc1` (stereo not drawn), the AC50 entry is “inactive”.

In the case of `CC(C)(C)C(=O)[C@H]1[C@H](c2ccccc2)[C@@]2(N=C(c3ccccc3)OC2=O)C2c3ccccc3C=NN21` (stereo partly drawn), the AC50 entry was “inactive”. `Cc1nnc(SCc2nc(N)nc(Nc3ccccc3)n2)s1`: the AC50 result was “inactive”. Still for that read-out and setting: as for `Brc1ccc2ncnc(Nc3cccc4ccccc34)c2c1`, the figure is 14.1 µM (active). As to `Cn1cc([N+](=O)[O-])c(C(=O)Nc2cc(Oc3cccnc3)cc([N+](=O)[O-])c2)n1`, the AC50 was 12.6 µM (active). Same read-out and setting: next, `CS(=O)(=O)N1CCC2(CCCN(C(=O)Nc3cccc(C#N)c3)C2)CC1`: “inactive”; `CC(C)(C)c1ccccc1OCCN1CCCC1`: 5.62 µM (active). The same measure, in the same setting: next, `Cc1ncc2c(c1O)COP(=O)(O)OC2`: 1 µM (active); `Cc1ccc(NS(=O)(=O)c2cc(C(=O)N3CCc4ccccc4C3)ccc2Cl)cc1`: “inactive”; `Cc1c(Cl)cnc(NC(=O)COC(=O)CCS(=O)(=O)c2ccccc2)c1Cl`: “inactive”. Still for that read-out and setting: as for `Clc1cccc(Oc2cnc3ccccc3n2)c1`, the entry is “inactive”; as for `CC(=O)[C@H]1CC[C@H]2[C@@H]3C=CC4=CC(=O)CC[C@@]4(C)[C@H]3CC[C@]12C`, “inactive”. On to `COc1ccc(C(=O)O/N=C/c2ccc(S(=O)c3ccc(Cl)cc3)nc2)cc1` (stereo not drawn), for which the AC50 entry is “inactive”. The same measure, in the same setting: next, `COc1ccc(Oc2ncc3nc(-c4cccc(C#N)c4)c(=O)n(Cc4cccc(OC)c4)c3n2)cc1`: “inactive”; `C=CCSC1=Nc2sccc2C2=NC(=O)CN12`: “inactive”. Turning to `CCCCN1C(=O)NC(NC(=O)c2ccco2)(C(F)(F)F)C1=O` (stereo not drawn), the AC50 entry is “inactive”. Same read-out and setting: next, `COc1ccc(C(=O)N2CCC[C@@]3(CCN(c4cccc(-c5ccccc5)c4)C3)C2)cc1`: “inactive”. Same read-out and setting: next, `Cc1cc(C)nc(NN2C(=O)/C(=C/c3ccccc3)SC2=S)n1`: “inactive”; `Cn1nnnc1SCc1ccc(C(=O)Nc2ccc(Br)cc2)cc1`: “inactive”; `CC(C)NC[C@@H](O)COc1ccc(COCCOC(C)C)cc1`: “inactive”. Still for that read-out and setting: next, `COc1ccc(C(=O)N2CCC[C@@]3(CCN(C(=O)NC(C)C)C3)C2)cc1`: “inactive”. Consider `CC(=O)Nc1nonc1NC(=O)c1ccc(C(C)(C)C)cc1`, for which the AC50 was 10 µM (active). Still for that read-out and setting: as for `COC(=O)N1CCC2(CC1)CN(c1ccc(-c3ccccc3)cc1)C2`, the entry is “inactive”; as for `COC(=O)c1sccc1NC(=O)c1cc(-c2ccc(C)cc2)nc2ccccc12`, “inactive”. The same measure, in the same setting: as for `CN1CCC(=C2c3ccccc3CC(=O)c3sccc32)CC1`, the figure is 7.94 µM (active) and 3.16 µM (active) and 5.01 µM (active); as for `COc1ccc(-n2c(CNc3ccc(C)cc3)nnc2SCC(=O)Nc2nc(-c3ccccc3)cs2)cc1`, “inactive”; as for `COc1ccc(CNc2ccnc(-c3ccccc3CN(C)C)n2)c(OC)c1`, 1 µM (active). The same measure, in the same setting: as for `COC(=O)C1=C(C)NC(C)=C([N+](=O)[O-])[C@H]1c1ccccc1C(F)(F)F`, the entry is “inactive”. In the case of `CC(=O)OC[C@@H]1O[C@H](CCON=C(C)C)C=C[C@@H]1OC(C)=O`, the activity, negative = inhibition is -4.81% [at 11.4 µM]. On to `O=C(COc1ccc2ccccc2c1)Nc1ccc(Cc2ccncc2)cc1`, for which the AC50 was 0.355 µM (active). Same read-out and setting: next, `Cc1sc(=NC(=O)c2ccco2)n(C)c1-c1ccccc1`: “inactive”; `Cc1n[nH]c(=S)n1/N=C/c1ccccc1OCc1ccc(Cl)cc1`: “inactive”; `COc1ccccc1-c1c(C)oc2c(CN3CCN(CCO)CC3)c(O)ccc2c1=O`: “inactive”.

For the compound `Nc1nc2c(ncn2[C@@H]2C=C[C@@H](CO)C2)c(=O)[nH]1`, the activity, negative = inhibition was 4.55% [at 11.4 µM]. On the same count and under the same terms, next, `CC(C)=NO[C@@H](C)c1cc(-c2c(C)cc(C)cc2C)no1`: -6.21% [at 11.4 µM]. On to `Cn1cc(/C=N/n2cnc3scc(-c4ccccc4)c3c2=O)c2ccccc21`, for which the AC50 result is “inactive”. Take `C=C(Br)CN(C)CC(=C)Br`: the activity, negative = inhibition was 9.77% [at 11.4 µM].

As to `OC[C@@H]1NC[C@@H](O)[C@@H](O)[C@H]1O`, the AC50 entry is “inactive”.

Take `CC(=O)/C(=C\c1ccccc1F)C(=O)c1ccccc1`: the activity, negative = inhibition was -1.17% [at 11.4 µM].

As for `CCOc1ccc(C2=[N+]([O-])C(C)(C)N(O)C2(C)C)cc1`, the AC50 result is “inactive”. The same measure, in the same setting: as for `Fc1ccc([C@H]2CCNC[C@H]2COc2ccc3c(c2)OCO3)cc1`, the entry is “inactive”. In the case of `C[N+](C)(C)c1nc(N)nc2c1ncn2[C@H]1O[C@@H](CO)[C@@H](O)[C@H]1O`, the activity, negative = inhibition was 6.01% [at 11.4 µM]. As to `CSc1nc(Cl)cc(N(CCO)CCO)n1`, the AC50 entry is “inactive”. Same read-out and setting: as for `Cc1nc2cnc(Oc3ccccc3)nc2n(-c2ccccc2)c1=O`, the entry is “inactive”; as for `CNc1ncncc1-c1ccccc1OC`, “inactive”.

Take `Cn1c(=O)c(-c2cccs2)nc2cnc(Oc3ccccc3)nc21`: the AC50 entry was “inactive”. In the case of `COC(=O)c1[nH]c2ccc(Br)cc2c1NC(=O)CN1CCN(C2CCCCC2)CC1`, the AC50 is 1 µM (active).

Regarding `CC(C)(C)c1ccc(NS(=O)(=O)c2ccc(N)cc2)cc1`, the activity, negative = inhibition was 18.9% [at 11.4 µM]. For the compound `COCc1cc(=O)[nH]c2cc(NC(=O)C(F)(F)F)c(C)cc12`, the AC50 entry was “inactive”. Take `Cn1cnnc1SCC(=O)n1c2ccccc2c2ccccc21`: the AC50 result is “inactive”. Still for that read-out and setting: as for `CC(=O)[C@H]1CC[C@@H]2[C@H]3CC=C4C[C@@H](O)CC[C@]4(C)[C@H]3CC[C@]12C`, the entry is “inactive”. Still for that read-out and setting: as for `Cc1cc(C)c(S(=O)(=O)NCC2CCC(C(=O)NCc3ccc4c(c3)OCO4)CC2)c(C)c1` (stereo not drawn), the figure is 12.6 µM (active); as for `CCOc1ccc(-c2nnn(CC(=O)Nc3cc(OC)ccc3OC)n2)cc1OCC`, “inactive”. On the same count and under the same terms, next, `Cc1c(N2C(=O)CS/C2=N\N=C\c2ccc(Cl)cc2)c(=O)n(-c2ccccc2)n1C`: “inactive”.

Turning to `CC(=O)N1CCC2(CC1)CCN(c1ccc(-c3ccccc3)cc1)CC2`, the AC50 result is “inactive”. The same measure, in the same setting: next, `COc1ccccc1C(=O)O/N=C1/CCCc2c1ccc(OC)c2[N+](=O)[O-]`: “inactive”; `CC(C)CCn1nnnc1C(c1ccc(F)cc1)N1CCN(C(=O)c2ccco2)CC1` (stereo not drawn): 14.1 µM (active).

As for `Cc1ccc(-c2nc(-c3nccc4ccccc34)oc2-c2ccccc2)cc1`, the activity, negative = inhibition is -9.6% [at 11.4 µM].

For the compound `Cc1c(NC(=O)NC(C)N2C(=O)C3C4C=CC(C4)C3C2=O)c(=O)n(-c2ccccc2)n1C` (stereo not drawn), the AC50 entry was “inactive”. On the same count and under the same terms, as for `CCCCNc1nc(-c2ccccc2)c(C(=O)OCC)cc1C#N`, the entry is “inactive”; as for `Cc1ccc(C)c(NC(=O)NCc2ccc(Cl)cc2)c1`, 3.98 µM (active); as for `CC(=O)C1=C(NC(=O)c2ccc(F)cc2)CC2C1C2(C)C` (stereo not drawn), “inactive”.

With `CC1(C)Cc2c(ccc3ccccc23)C(=O)N1`, the AC50 entry is “inactive”.
